# Test results reported in PubChem BioAssay (NCI).
# The panel holds about 79,000 compounds, 15% with a hit somewhere; the sample as a whole holds those more often. Unmarked numbers belong to inactive results. The source made the active and inactive calls. Rule as the data show it: active = growth inhibition above about 70%; inactive = the rest.
# Columns and labels:
# [1] = NCI Yeast Anticancer Drug Screen. Data for the rad52 strain (AID 147);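 also: 0% = growth of vehicle-treated control cultures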; conditions: S. cerevisiae rad52 mutant growth inhibition, hits give high values
# Method in brief: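 Here a repair-compromised yeast strain receives each compound; its growth is then quantified and normalised to vehicle-only controls.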
# [2] = NCI Yeast Anticancer Drug Screen. Data for the wt1 strain (AID 149);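 also: 0% = growth of vehicle-treated wt1 cultures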; conditions: S. cerevisiae wt1 strain (SPY 50644) growth inhibition, hits give high values
# Method in brief: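 wt1 yeast, compound-treated; % growth inhibition vs vehicle control.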
# [3] = NCI Yeast Anticancer Drug Screen. Data for the rad50EPP+ strain (AID 151);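 also: 0% = growth of vehicle-treated control cultures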; conditions: S. cerevisiae rad50 mutant strain, hits give high values
# Method in brief: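 Read-out is yeast growth inhibition relative to vehicle; cells used were the rad50EPP+ strain.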
# [4] = NCI Yeast Anticancer Drug Screen. Data for the rad50 strain (AID 155);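 also: 0% = growth of vehicle-only cultures of the same strain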; conditions: S. cerevisiae rad50 strain growth inhibition, hits give high values
# Method in brief: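 Genetically altered yeast (DNA repair pathway); compound treatment; growth inhibition vs vehicle ctrl.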
# [5] = NCI Yeast Anticancer Drug Screen. Data for the mec2-1 strain (AID 157); conditions: S. cerevisiae mec2-1 strain, hits give high values
# Method in brief: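 Using mec2-1 yeast: add compound, measure growth, express inhibition versus vehicle-treated cultures.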
# [6] = NCI Yeast Anticancer Drug Screen. Data for the rad14 strain (AID 159);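 also: 0% = growth of vehicle-treated control cultures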; conditions: S. cerevisiae rad14 strain growth inhibition, hits give high values
# Method in brief: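 Test compounds were applied to a repair-deficient yeast strain. Its growth was then compared with that of cultures given vehicle alone, and inhibition was expressed relative to those controls.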
# [7] = NCI Yeast Anticancer Drug Screen. Data for the sgs1 mgt1 strain (AID 161);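 also: 0% = growth of cultures given vehicle only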; conditions: S. cerevisiae sgs1 mgt1 strain, hits give high values
# Method in brief: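 This yeast growth screen uses a strain with defined DNA-repair lesions; compound-treated growth is compared with vehicle-treated growth.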
# [8] = NCI Yeast Anticancer Drug Screen. Data for the CLN2oe strain (AID 163);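 also: 0% = growth of vehicle-only control cultures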; conditions: S. cerevisiae CLN2oe strain, hits give high values
# Method in brief: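 Whole-cell yeast growth assay. A strain engineered for altered cell-cycle control received compound, and inhibition relative to vehicle-treated cultures was recorded.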
# [9] = NCI Yeast Anticancer Drug Screen. Data for the cln2 rad14 strain (AID 165);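 also: 0% = growth equal to vehicle treated cultures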; conditions: S. cerevisiae cln2 rad14 strain, hits give high values
# Method in brief: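 Yeast strain cln2 rad14, bearing defects in cell cycle control and DNA repair, serves as the test system; values reflect growth inhibition compared with vehicle.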
# [10] = NCI Yeast Anticancer Drug Screen. Data for the bub3 strain (AID 167); conditions: S. cerevisiae bub3 mutant strain, hits give high values
# Method in brief: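 Yeast carrying a defined mutation is treated with each compound, and growth is compared with that of vehicle-exposed cells to give inhibition.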
# [11] = NCI Yeast Anticancer Drug Screen. Data for the wt2 strain (AID 169);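 also: 0% = growth of vehicle-treated yeast cultures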; conditions: S. cerevisiae wt2 strain growth inhibition, hits give high values
# Method in brief: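 Treated yeast vs. vehicle-treated yeast: growth inhibition determined.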
# [12] = NCI Yeast Anticancer Drug Screen. Data for the mlh1 strain (AID 171);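 also: 0% = growth of vehicle-treated control cultures of the same strain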; conditions: S. cerevisiae mlh1 strain growth inhibition, hits give high values
# Method in brief: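 A yeast strain with a defined genetic lesion serves as the test organism. Cultures receive compound or vehicle, and growth is measured.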
# [13] = NCI Yeast Anticancer Drug Screen. Data for the sgs1 strain (AID 173);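 also: 0% = growth of vehicle-only control cultures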; conditions: S. cerevisiae sgs1 mutant, hits give high values
# Method in brief: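 A genetically defined yeast mutant is incubated with the test compound, and its growth is compared to that of the same strain given vehicle.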
# [14] = NCI Yeast Anticancer Drug Screen. Data for the mlh1 rad18 strain (AID 175); conditions: S. cerevisiae mlh1 rad18 strain growth inhibition, hits give high values
# Method in brief: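 Steps: expose repair-defective yeast to compound; measure growth; express inhibition against vehicle-treated controls.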
# [15] = NCI Yeast Anticancer Drug Screen. Data for the rad18 strain (AID 177); conditions: S. cerevisiae rad18 mutant growth inhibition, hits give high values
# Method in brief: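 Measured value is growth inhibition of a yeast strain bearing a DNA repair alteration, referenced to vehicle-treated cells.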
# [16] = at 5.0 µM (retest, dose inferred, filed as 0.5)
# [17] = at 50.0 µM (retest, dose inferred, filed as 5.0)
smiles,measurement,setting,value
CC(C)c1[nH]nc(C(N)=O)c1N=NN(C)C,growth inhibition,[1]; at 1.2 µM,3%
same,growth inhibition,[1]; at 3.7 µM,4%
same,growth inhibition,[1]; at 11.0 µM,40%
same,growth inhibition,[1]; at 33.0 µM,87% (active)
same,growth inhibition,[1]; at 100.0 µM,95% (active)
same,growth inhibition,[2]; at 1.2 µM,-5%
same,growth inhibition,[2]; at 3.7 µM,-4%
same,growth inhibition,[2]; at 11.0 µM,-8%
same,growth inhibition,[2]; at 33.0 µM,-7%
same,growth inhibition,[2]; at 100.0 µM,-1%
same,growth inhibition,[3]; at 1.2 µM,-1%
same,growth inhibition,[3]; at 3.7 µM,15%
same,growth inhibition,[3]; at 11.0 µM,37%
same,growth inhibition,[3]; at 33.0 µM,73% (active)
same,growth inhibition,[3]; at 100.0 µM,91% (active)
same,growth inhibition,[4]; at 1.2 µM,-5%
same,growth inhibition,[4]; at 3.7 µM,3%
same,growth inhibition,[4]; [16],-90%
same,growth inhibition,[4]; at 11.0 µM,33%
same,growth inhibition,[4]; at 33.0 µM,81% (active)
same,growth inhibition,[4]; [17],83% (active)
same,growth inhibition,[4]; at 50.0 µM,91.5% (active)
same,growth inhibition,[4]; at 100.0 µM,93% (active)
same,growth inhibition,[5]; at 1.2 µM,1%
same,growth inhibition,[5]; at 3.7 µM,-1%
same,growth inhibition,[5]; [16],-46%
same,growth inhibition,[5]; at 11.0 µM,-10%
same,growth inhibition,[5]; at 33.0 µM,4%
same,growth inhibition,[5]; [17],-16%
same,growth inhibition,[5]; at 50.0 µM,24.4%
same,growth inhibition,[5]; at 100.0 µM,61%
same,growth inhibition,[6]; at 1.2 µM,-1%
same,growth inhibition,[6]; at 3.7 µM,1%
same,growth inhibition,[6]; at 11.0 µM,6%
same,growth inhibition,[6]; at 33.0 µM,12%
same,growth inhibition,[6]; at 100.0 µM,29%
same,growth inhibition,[7]; [16],-47%
same,growth inhibition,[7]; [17],24%
same,growth inhibition,[7]; at 50.0 µM,28.9%
same,growth inhibition,[8]; at 1.2 µM,-3%
same,growth inhibition,[8]; at 3.7 µM,-5%
same,growth inhibition,[8]; at 11.0 µM,-2%
same,growth inhibition,[8]; at 33.0 µM,-5%
same,growth inhibition,[8]; at 100.0 µM,6%
same,growth inhibition,[9]; [16],-55%
same,growth inhibition,[9]; [17],-43%
same,growth inhibition,[9]; at 50.0 µM,5.65%
same,growth inhibition,[10]; at 1.2 µM,-17%
same,growth inhibition,[10]; at 3.7 µM,-5%
same,growth inhibition,[10]; [16],-63%
same,growth inhibition,[10]; at 11.0 µM,-5%
same,growth inhibition,[10]; at 33.0 µM,-14%
same,growth inhibition,[10]; [17],-87%
same,growth inhibition,[10]; at 50.0 µM,-4%
same,growth inhibition,[10]; at 100.0 µM,-2%
same,growth inhibition,[11]; at 1.2 µM,-2%
same,growth inhibition,[11]; at 3.7 µM,-1%
same,growth inhibition,[11]; at 11.0 µM,-2%
same,growth inhibition,[11]; at 33.0 µM,-8%
same,growth inhibition,[11]; at 100.0 µM,4%
same,growth inhibition,[12]; at 1.2 µM,4%
same,growth inhibition,[12]; at 3.7 µM,-8%
same,growth inhibition,[12]; at 11.0 µM,-2%
same,growth inhibition,[12]; at 33.0 µM,-3%
same,growth inhibition,[12]; at 100.0 µM,4%
same,growth inhibition,[13]; at 1.2 µM,-2%
same,growth inhibition,[13]; at 3.7 µM,-6%
same,growth inhibition,[13]; at 11.0 µM,12%
same,growth inhibition,[13]; at 33.0 µM,51%
same,growth inhibition,[13]; at 100.0 µM,84% (active)
same,growth inhibition,[14]; [16],-101%
same,growth inhibition,[14]; [17],24%
same,growth inhibition,[14]; at 50.0 µM,58.1%
same,growth inhibition,[15]; at 1.2 µM,3%
same,growth inhibition,[15]; at 3.7 µM,12%
same,growth inhibition,[15]; at 11.0 µM,39%
same,growth inhibition,[15]; at 33.0 µM,80% (active)
same,growth inhibition,[15]; at 100.0 µM,94% (active)
